Bioassay records from PubChem BioAssay.
GLP1R ag: activates the human GLP-1 receptor | HEK293 GLP-1R CRE-luciferase, luminescence, 4-6 h; cells express a hypersensitive GLP-1R form | 380,000 tested, 0.007% active | Potency, µM (doses to about 45.6 µM), without a hit: at the top dose activation, most hits filed as activators | AID 624172 | P43220; further: potency means the concentration at half of the fitted maximal effect; % of control where 0% means no effect
Target sequence (P43220 whole entry, looked up): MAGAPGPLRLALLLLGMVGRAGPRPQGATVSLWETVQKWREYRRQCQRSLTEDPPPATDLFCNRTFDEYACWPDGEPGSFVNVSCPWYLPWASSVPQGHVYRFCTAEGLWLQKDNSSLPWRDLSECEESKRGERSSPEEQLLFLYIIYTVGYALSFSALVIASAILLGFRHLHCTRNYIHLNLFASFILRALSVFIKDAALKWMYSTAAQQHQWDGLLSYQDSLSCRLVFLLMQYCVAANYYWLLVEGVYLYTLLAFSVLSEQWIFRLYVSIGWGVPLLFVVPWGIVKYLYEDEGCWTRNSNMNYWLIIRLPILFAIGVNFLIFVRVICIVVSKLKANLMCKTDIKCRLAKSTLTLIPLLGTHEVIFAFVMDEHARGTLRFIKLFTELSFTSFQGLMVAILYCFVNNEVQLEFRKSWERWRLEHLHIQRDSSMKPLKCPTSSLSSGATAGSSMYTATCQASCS
GLP-1R inv ag: inverse agonists of human GLP-1 receptor | HEK293 GLP-1R CRE-luciferase, luminescence, 24 h; GLP-1R form is constitutively active | Potency, µM (series often up to 38.3 µM), inactives show at the highest dose activity change, negative = inhibition, most hits filed as inhibitors | 410,000 tested, 1.6% active | AID 624417; further: potency means the concentration at half of the fitted maximal effect; on the % scale 0 is the no-effect control and ±100 the full control effect; nearly all actives have a fitted effect of over 55% in size
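Inverse agonists were sought by their lowering of basal cAMP reporter luciferase output in HEK293 cells stably carrying constitutively active human GLP-1R, after 24 h compound treatment.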
GLP1R cytotox: cytotoxicity counter-screen for GLP-1 receptor inverse agonists | AID 624418 | HEK293 cAMP-luciferase reporter cells, luminescence, 24 h | 410,000 tested, 0.13% active | Potency, µM (titrated, usually from 38.3 µM), without a hit: at the top dose activity change, negative = inhibition, most hits filed as inhibitors;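 further: loss of luciferase light is scored as toxicity; potency means the concentration at half of the fitted maximal effect; on the % scale 0 is the no-effect control and ±100 the full control effect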
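Seeding density was 200 cells/uL; after overnight-length (12 h) culture, 23 nL compounds went on for 24 h at 37 °C. Readout used a luciferase detection reagent, luminescence taken after 12 min at room temperature.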
TRPML1 blocker: blocks the human TRPML1 channel. 390,000 tested, 0.02% active. Q9GZU1. activity change, negative = inhibition, % (test concentration not listed). AID 624415. TRPML1-inducible cells, Ca2+ dye fluorescence, FDSS; active compounds read low; inhibition of EC80 agonist-evoked calcium signal; in the data active means activity change below about -50%; inconclusive means between about -30% and that limit;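 further: stimulus is agonist 54-4 at its EC80 concentration; on the % scale 0 is the no-effect control and ±100 the full control effect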
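Tet-induced TRPML1-DL cells loaded with Ca8 no-wash calcium dye were read kinetically on FDSS. Compound addition was followed by EC80 agonist 54-4 (4 uM final); inhibition was read over 110 s.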
TRPML1 agonist: human mucolipin-1 channel agonism. Q9GZU1. TRPML1-expressing cells, Ca2+ dye fluorescence, FDSS. activation, % (no concentration beside the values). 410,000 tested, 0.12% active; in the data active means activation above about 50%; inconclusive means mostly about 30% to 49%; further: 0% is about no effect
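Cells: TRPML1-DL, 1X Tet inducer, ~16 h at 37 degrees C/5% CO2. Dye: ABD Ca8 no-wash + quencher, 45-90 min RT. Read: 10 s baseline, compound add, 110 s agonist phase; 54-4 EC80 (4uM final), 110 s antagonist phase.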
* marks the source's active call; other numbers are inactive results; ? = inconclusive; . = not tested or not shown. Hits are enriched below; roughly 1.8% of the tested compounds scored in any of these assays. Unless noted, the call rests on the fitted dose curve; in most records, active means well fitted curve in the direction sought with a large enough effect; inconclusive means small, poorly fitted or top-dose-only effect, or another doubt; inactive means no such curve, though single readings can be large; an effect the other way counts as inactive or inconclusive.

SMILES	GLP1R ag	GLP-1R inv ag	GLP1R cytotox	TRPML1 blocker	TRPML1 agonist
CCOC(=O)C1C(=O)C=C(c2ccc(C)cc2)CC1c1ccc([N+](=O)[O-])cc1 (configuration not stated)	-12%	10µM*	17%	35	1
CN(c1ccccc1)S(=O)(=O)c1cccc(NC(=O)COc2ccccc2)c1	10%	?	-6%	-11	-2
Cc1ccc(NC(=S)NC(NC(=O)c2ccco2)C(Cl)(Cl)Cl)cc1 (configuration not stated)	-10%	?	-35%	-11	0
CCN(CC)CCCNC(=O)c1cc2c(-c3ccc(Cl)cc3)nn(C)c2s1	-7%	3.5µM*	?	1	0
COc1cccc(CNC(=O)CCc2c(C)c3ccc(O)c(C)c3oc2=O)c1	.	2%	3%	-12	-1
O=S(=O)(c1ccc(Cl)c(Cl)c1)c1snnc1-c1ccccc1	-5%	7.1µM*	?	28	2
CC(=NNC(=S)N1CC2CCC(CC2)C1)c1ccccn1	-5%	?	6.3µM*	-3	0
Cc1ccc(NC(=O)N(Cc2c[nH]c3ccccc23)C2CCCCCC2)cc1C	8%	?	-3%	-3	0
C[C@H]1CN([C@@H](C)CO)C(=O)Cc2cc(NC(=O)CCC(F)(F)F)ccc2O[C@H]1CN(C)Cc1ccc(C(F)(F)F)cc1	-3%	10µM*	-11%	9	1
CCOc1ccc(N2C(=O)c3[nH]nc(-c4ccccc4)c3C2c2ccc(O)c(OC)c2)cc1 (configuration not stated)	.	8%	-20%	-14	3
COC(=O)c1[nH]c2ccc(C)cc2c1NS(=O)(=O)c1ccc(F)c(C)c1	4%	10µM*	-3%	-6	1
CCc1ccc(NC(=O)C2CCN(S(=O)(=O)c3cccc(-c4noc(C)n4)c3)CC2)cc1	.	?	19%	-4	1
CCNc1nc(CN2CCOCC2)nc2sc3c(c12)CCC3	6%	-7%	22%	17	0
NC(=O)C1CCCCc2c1[nH]c1ccc(Cl)cc21 (configuration not stated)	2%	13µM*	-2%	5	0
COc1ccccc1N=Nc1ccc(O)c2ncccc12	-10%	?	1.3µM*	-19	2
COc1ccc2c(c1)/C(=C\c1cccc(/C=C3/C(=O)Nc4ccc(OC)cc43)n1)C(=O)N2	-1%	?	2.2µM*	6	0
COc1ccc2[nH]cc(CCNC(=O)Nc3ccccc3)c2c1	6%	?	-4%	17	1
COc1cc(Br)ccc1C1CC(=O)C(C)C(c2ccc(Br)cc2OC)N1 (configuration not stated)	11%	10µM*	3%	-3	2
O=C(Nc1ccccc1)Nc1cccc2ccccc12	11%	?	-8%	-6	1
CC(=O)c1c(C)nc2ccccc2c1N	-14%	-1%	12%	-5	0
CN(C)c1ccc(CNC(=O)Cc2ccc(NC(=O)N3CCCCc4ccccc43)cc2)cc1	.	?	6%	22	0
CCOc1ccc(NC(=O)c2oc3ccccc3c2NC(=O)Cc2cccs2)cc1	1%	4%	-9%	-5	-1
CCNC(=S)N1CCC(C(O)(c2ccccc2)c2ccccc2)CC1	11%	-21%	-9%	11	1
Cc1cc(Br)c2c(c1)C(O)(N1CCCCC1C)C(=O)N2 (configuration not stated)	7%	11µM*	-8%	-15	0
COc1ccccc1N1CCN(CCNC(=O)Nc2cccc(C)c2C)CC1	-8%	3.2µM*	-14%	-5	1
SMILES	GLP1R ag	GLP-1R inv ag	GLP1R cytotox	TRPML1 blocker	TRPML1 agonist
O=C(Cn1cc(C(=O)c2ccccc2)c(=O)c2cc3c(cc21)OCCO3)Nc1ccc(F)c(F)c1	-1%	12%	2%	13	1
COc1ccc(CNC(=O)CCc2nc(-c3ccc(C)cc3)no2)c(OC)c1	.	-5%	-3%	9	0
CC1CCC2(CC1)NC(=O)N(Cc1cccc(C(F)(F)F)c1)C2=O (configuration not stated)	7%	2.2µM*	3%	-9	1
CC(C)(C)NC(=O)CSc1nnc(-c2ccccc2)c(-c2ccccc2)n1	8%	8.9µM*	4%	29	1
CSc1ncc(C(=O)Nc2cc(Cl)ccc2C)c(-c2ccccc2)n1	.	7%	2%	-1	1
Cc1c(C#N)c(NC(=O)COC(=O)c2cc(Cl)c3c(c2)OCCCO3)n(Cc2ccco2)c1C	.	.	.	.	-1
Cc1ccc(C)c(C(Nc2ccccc2)c2ccc3ccc(C)nc3c2O)c1 (configuration not stated)	.	5.6µM*	12%	.	.
COc1c(C(O)CC(C)C)ccc2c1C(=O)OCc1cc(C)cc(O)c1O2 (configuration not stated)	-5%	11µM*	-1%	.	.
CC(C)OC(=O)/C(=C\c1cccc2ccccc12)NC(=O)c1ccccc1	14%	10µM*	5%	57	1
COc1ccccc1C1NC(c2ccc3c(c2)OCO3)=CC(c2cc(Br)ccc2O)N1 (configuration not stated)	.	.	.	.	0
COC(=O)[C@@H](c1ccccc1)N(C)S(=O)(=O)c1cccc(S(=O)(=O)N(C)[C@@H](C(=O)OC)c2ccccc2)c1	1%	-20%	22%	-22	74*
COc1cccc(CNC(=O)Cn2c(=O)n3nc(-c4cccc(C)c4)nc3c3ccccc32)c1	.	13%	-1%	-16	1
CC(C)(C)c1cc(NC(=O)COc2ccc(Br)cc2)n(-c2ccccc2)n1	5%	8.9µM*	-15%	51	6
Cc1ccc2sc(N(CCCN(C)C)C(=O)c3ccc(S(=O)(=O)N(C)C4CCCCC4)cc3)nc2c1C	-7%	2.8µM*	?	-1	2
Cc1ccc(S(=O)(=O)N2CCCCC2)cc1NC(=O)CSCC(=O)O	-1%	10%	17%	8	0
CN(c1nnc(NC(=O)Nc2ccc(Br)cc2)s1)C1CCCCC1	.	0%	1%	40	-1
Cc1ccc(Cl)cc1NC(=O)CSCc1cnn(-c2ccccc2)c1-n1cccc1	.	10µM*	-11%	-12	2
OCC1(CCc2ccccc2)CCN(C/C=C/c2ccccc2)CC1	6%	?	-3%	-20	1
CC(C)C[C@@H](NC(=O)[C@@H](COC(C)(C)C)NC(=O)[C@H](Cc1ccc(O)cc1)NC(=O)[C@@H](CO)NC(=O)[C@@H](Cc1c[nH]c2ccccc12)NC(=O)[C@@H](Cc1cnc[nH]1)NC(=O)[C@@H]1CCC(=O)N1)C(=O)N[C@H](CCCN=C(N)N)C(=O)N1CCC[C@H]1C(=O)NNC(N)=O	-1%	.	.	.	.
COc1cc(CNC(=O)c2ccc3nc(CCc4ccccc4)oc3c2)cc(OC)c1OC	.	11µM*	2%	-23	0
CSC1=NSC2=NC(=O)/C(=C\c3coc4ccccc4c3=O)C(=N)N12	-2%	-8%	15%	-10	76*
